Among the data in the supplement of paper PMC8007513 are growth yield values, retold here.

Where a name gives a salt, the structure may show the parent alone. ± gives the standard error. Screen size: about 1,300 compounds; about 130 (10%) showed an effect of 50% or more. What follows is part of a selection rich in strong results, with near analogues and random picks from the rest.

This experiment has as its system Trichoderma virens ATCC 9645. As to the kind of experiment: growth yield (OD600) with compound + IPBC relative to untreated control; higher = less growth inhibition. The conditions noted are these: compound concentration: 100 uM, IPBC concentration: 200 ng/ml. The method in brief: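 Plates were read for OD600 at 40 h and 72 h after Trichoderma virens ATCC 9645 spores (15,000 spores ml^−1 in potato dextrose broth) were grown at 30 °C with library compounds at 100 μM final, with or without a biocide at 200 ng ml^−1. Growth is stated relative to the control with neither agent, as the mean of duplicate screens.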

With `CCOc1ccc2nc(S(N)(=O)=O)sc2c1` [Ethoxzolamide] + CCCCNC(=O)OCC#CI [3-iodo-2-propynyl butylcarbamate (IPBC)], the growth yield runs as follows: (40 h) 90.2%; (72 h) 92.2 ± 3.9%.
On to `Nc1nc2ccc(OC(F)(F)F)cc2s1` [Riluzole hydrochloride] + CCCCNC(=O)OCC#CI [3-iodo-2-propynyl butylcarbamate (IPBC)], for which the growth yield runs as follows: (40 h) 27.3 ± 2.2%; (72 h) 49.3 ± 1.9%.
For `CC(C(=O)O)c1ccc(N2Cc3ccccc3C2=O)cc1` (stereo not drawn) [Indoprofen] + CCCCNC(=O)OCC#CI [3-iodo-2-propynyl butylcarbamate (IPBC)], the growth yield was 88.8 ± 11% (40 h) and 91.2 ± 7.3% (72 h).
For `Cc1ccc(C(=O)c2ccc(CC(=O)O)n2C)cc1` [Tolmetin sodium salt dihydrate] + CCCCNC(=O)OCC#CI [3-iodo-2-propynyl butylcarbamate (IPBC)] the same measures were 77.8 ± 4.8% and 83.9 ± 2.3%.
For `C[C@]12CC[C@H](O)C[C@H]1CC[C@@H]1[C@@H]2CC[C@]2(C)[C@@H](C3=CC(=O)OC3)CC[C@]12O` [Digitoxigenin] + CCCCNC(=O)OCC#CI [3-iodo-2-propynyl butylcarbamate (IPBC)] the same measures were 79.58 ± 0.48% and 87.36 ± 0.52%.
`NC(=O)NC1NC(=O)NC1=O` (stereo not drawn) [Allantoin] + CCCCNC(=O)OCC#CI [3-iodo-2-propynyl butylcarbamate (IPBC)]: the growth yield (40 h) was 83.71 ± 0.48% and the growth yield (72 h) was determined as 89.2 ± 2.2%.
On to `CC(C)OC(=O)C(C)(C)Oc1ccc(C(=O)c2ccc(Cl)cc2)cc1` [Fenofibrate] + CCCCNC(=O)OCC#CI [3-iodo-2-propynyl butylcarbamate (IPBC)], for which the growth yield is 65.4 ± 1.3% (40 h) and 76.3 ± 1.9% (72 h).
For `Nc1nc(=O)[nH]cc1F` [Flucytosine] + CCCCNC(=O)OCC#CI [3-iodo-2-propynyl butylcarbamate (IPBC)] the same measures were 88.5 ± 2.1% and 90.4 ± 0.63%.
For `O=c1[nH]cc(F)c(=O)[nH]1` [5-fluorouracil] + CCCCNC(=O)OCC#CI [3-iodo-2-propynyl butylcarbamate (IPBC)] the same measures were 36.9% and 58.1 ± 1.3%.
For `CCN(CC)C(C)C(=O)c1ccccc1` (stereo not drawn) [Amfepramone hydrochloride] + CCCCNC(=O)OCC#CI [3-iodo-2-propynyl butylcarbamate (IPBC)] the same measures were 102 ± 15% and 102 ± 9.3%.
On to `O=C1C(CC[S+]([O-])c2ccccc2)C(=O)N(c2ccccc2)N1c1ccccc1` (stereo not drawn) [Sulfinpyrazone] + CCCCNC(=O)OCC#CI [3-iodo-2-propynyl butylcarbamate (IPBC)], for which the growth yield (40 h) was found to be 106 ± 9.2% and the growth yield (72 h) turned out to be 105 ± 2.4%.
For `Cc1ccc(/C(=C\CN2CCCC2)c2ccccn2)cc1` [Triprolidine hydrochloride] + CCCCNC(=O)OCC#CI [3-iodo-2-propynyl butylcarbamate (IPBC)] the same measures were 96.1 ± 6.5% and 100 ± 1.6%.
For `CN1CCC(=C2c3ccccc3Sc3ccccc32)CC1` [Pimethixene maleate] + CCCCNC(=O)OCC#CI [3-iodo-2-propynyl butylcarbamate (IPBC)], the growth yield reads like this: (40 h) 56.1 ± 1.4%; (72 h) 88 ± 2%.
`CN1CCN2c3ccccc3Cc3ccccc3C2C1` (stereo not drawn) [Mianserine hydrochloride] + CCCCNC(=O)OCC#CI [3-iodo-2-propynyl butylcarbamate (IPBC)]: the growth yield reads like this: (40 h) 82.6 ± 1.3%; (72 h) 94.1 ± 1.8%.
For `CSc1ccc2c(c1)C(N1CCN(C)CC1)Cc1ccccc1S2` (stereo not drawn) [Methiothepin maleate] + CCCCNC(=O)OCC#CI [3-iodo-2-propynyl butylcarbamate (IPBC)] the same measures were 2.06 ± 0.16% and 1.78 ± 0.1%.
Regarding `CC1(C)O[C@@H]2[C@@H](CO[C@@]3(COS(N)(=O)=O)OC(C)(C)O[C@@H]23)O1` [Topiramate] + CCCCNC(=O)OCC#CI [3-iodo-2-propynyl butylcarbamate (IPBC)], the growth yield was determined as 89 ± 5.1% (40 h) and 93.1 ± 5.9% (72 h).
For `CC(C)(Oc1ccc(C2CC2(Cl)Cl)cc1)C(=O)O` (stereo not drawn) [Ciprofibrate] + CCCCNC(=O)OCC#CI [3-iodo-2-propynyl butylcarbamate (IPBC)] the same measures were 78.9 ± 3.6% and 82.2 ± 1.7%.
For `O=c1[nH]c(=O)n([C@H]2C[C@H](O)[C@@H](CO)O2)cc1I` [Idoxuridine] + CCCCNC(=O)OCC#CI [3-iodo-2-propynyl butylcarbamate (IPBC)] the same measures were 87.8 ± 2.1% and 89.04 ± 0.52%.
For `O=c1[nH]c(=O)n([C@H]2C[C@H](O)[C@@H](CO)O2)cc1F` [Floxuridine] + CCCCNC(=O)OCC#CI [3-iodo-2-propynyl butylcarbamate (IPBC)] the same measures were 4.45% and 19.1 ± 2.3%.
As to `O=c1[nH]c(=O)n([C@H]2C[C@H](O)[C@@H](CO)O2)cc1C(F)(F)F` [Trifluridine] + CCCCNC(=O)OCC#CI [3-iodo-2-propynyl butylcarbamate (IPBC)], the growth yield is, setting by setting: (40 h) 90.4 ± 6.2%; (72 h) 92.7 ± 4%.
Take `O=C(NCCNCC(O)COc1ccc(O)cc1)N1CCOCC1` (stereo not drawn) [Xamoterol hemifumarate] + CCCCNC(=O)OCC#CI [3-iodo-2-propynyl butylcarbamate (IPBC)]: the growth yield (40 h) came out at 92.4 ± 1.6% and the growth yield (72 h) amounted to 94.39 ± 0.63%.
For the molecule `COc1cccc2c1C(=O)c1c(O)c3c(c(O)c1C2=O)C[C@@](O)(C(=O)CO)C[C@@H]3O[C@H]1C[C@H](N)[C@H](O)[C@H](C)O1` [Doxorubicin hydrochloride] + CCCCNC(=O)OCC#CI [3-iodo-2-propynyl butylcarbamate (IPBC)], the growth yield stood at 8.1 ± 1.1% (40 h) and 34.8 ± 20% (72 h).
`COc1cccc2c1C(=O)c1c(O)c3c(c(O)c1C2=O)C[C@@](O)(C(C)=O)C[C@@H]3O[C@H]1C[C@H](N)[C@H](O)[C@H](C)O1` [Daunorubicin hydrochloride] + CCCCNC(=O)OCC#CI [3-iodo-2-propynyl butylcarbamate (IPBC)]: the growth yield was 9.21 ± 1.6% (40 h) and 44.7 ± 1.3% (72 h).
In the case of `COc1cccc2c1C(=O)c1c(O)c3c(c(O)c1C2=O)C[C@@](O)(C(=O)CO)C[C@@H]3O[C@H]1C[C@H](N)[C@@H](O)[C@H](C)O1` [Epirubicin hydrochloride] + CCCCNC(=O)OCC#CI [3-iodo-2-propynyl butylcarbamate (IPBC)], the growth yield is, setting by setting: (40 h) 42.7 ± 0.48%; (72 h) 95.33 ± 0.32%.
